Bioassay records: PubChem, National Center for Advancing Translational Sciences (NCATS)
Most compounds without a hit are left out; they make up all but 14% or so of the library.
CHX counter: counter-screen for Shiga toxin inhibitors: cycloheximide protein synthesis inhibition; cell reporter, cycloheximide protein synthesis inhibition counterscreen; max response, %; 12% of 300,000 active; AID 2314; in the data active = max response mostly above about 13%, no sharp cut-off; inactive = mostly below about 14%; also: read at 38.3 µM for the half of the compounds with a filed dose; 0% is about no effect
Shiga toxin inh: blocks Shiga toxin action in Vero cells; 9.2% of 290,000 active; Vero cells, Shiga toxin protein synthesis inhibition reporter; inhibition, % at 38.7 µM; in the data active = inhibition mostly above about 28%, no sharp cut-off; inactive = mostly below about 43%; also: 0% is about no effect
Giardia FBPA inh: blocks Giardia fructose-bisphosphate aldolase activity; Potency, µM (doses to about 59.6 µM), inactives show at the highest dose activity, negative = inhibition, usual class: inhibitors; purified Giardia FBPA; 0.71% of 290,000 active; AID 2451; A8B2U2; also: potency is read from the fitted curve at half-maximal effect; % is scaled to controls: 0 for no effect and ±100 for the full control effect; nearly all actives have a fitted effect of over 55% in size
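Giardia FBPA (40 nM reagent) was preincubated 10 min at RT with compound (up to 57.5 uM final), then substrate plus GAPDH/TPI/NAD/arsenate coupling system with diaphorase/resazurin was added; resorufin fluorescence (525/598 nm) was read after 20 min.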
NS1 function inh: inhibitors of influenza NS1 protein function. 0.4% of 270,000 active. Potency, µM (highest dose often 46.1 µM), for the others: top-dose activity, positive = more growth; calls by dose curve; also: potency is read from the fitted curve at half-maximal effect; actives are rising curves; nearly all actives have a fitted effect of over 50% in size
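In this qHTS, NS1 from influenza A is expressed in budding yeast, where it slows growth. Cells are switched from glucose to 2% galactose medium (pH 6.0, -URA), treated with compound, and growth recovery is read at OD600.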
LmPK inhibitor: blocks Leishmania mexicana pyruvate kinase activity | Q27686 | purified LmPK, Kinase-Glo ATP luminescence, 1 h | Potency, µM (highest dose often 57.5 µM), for the others: at the top dose activity change, negative = inhibition, actives largely listed as inhibitors | 0.37% of 290,000 active; also: potency is read from the fitted curve at half-maximal effect; % is scaled to controls: 0 for no effect and ±100 for the full control effect
Target sequence (Q27686 whole entry, looked up): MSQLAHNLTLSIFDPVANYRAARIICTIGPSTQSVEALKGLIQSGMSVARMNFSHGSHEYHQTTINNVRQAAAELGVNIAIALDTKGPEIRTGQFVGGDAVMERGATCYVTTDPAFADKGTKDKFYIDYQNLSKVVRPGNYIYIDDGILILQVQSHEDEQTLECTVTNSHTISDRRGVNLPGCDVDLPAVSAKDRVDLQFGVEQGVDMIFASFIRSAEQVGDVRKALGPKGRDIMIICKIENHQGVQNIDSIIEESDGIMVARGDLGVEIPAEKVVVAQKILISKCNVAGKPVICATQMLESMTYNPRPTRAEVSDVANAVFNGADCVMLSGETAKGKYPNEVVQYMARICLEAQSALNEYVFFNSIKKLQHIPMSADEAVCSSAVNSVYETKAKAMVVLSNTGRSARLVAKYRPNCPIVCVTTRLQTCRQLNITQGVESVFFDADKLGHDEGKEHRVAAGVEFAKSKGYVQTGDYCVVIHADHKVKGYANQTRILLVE
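ATP generated from ADP (0.1 mM) and PEP (0.5 mM) by 0.1 nM LmPK over 1 h at room temperature (pH 7.2 imidazole buffer) was detected by coupled luciferase luminescence. Values were normalized to uninhibited and no-enzyme wells.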
* marks the source's active call; other numbers are inactive results; ? = inconclusive; / = not tested or not shown; + = active, no number; [ ] = dose if it differs, or a comment. Unless noted, calls follow the shape of the dose curve; as a rule, active = well fitted curve in the direction sought with a large enough effect; inconclusive = small, poorly fitted or top-dose-only effect, or another doubt; inactive = no such curve, though single readings can be large; an effect the other way counts as inactive or inconclusive.

SMILES | CHX counter | Shiga toxin inh | Giardia FBPA inh | NS1 function inh | LmPK inhibitor
COc1ccc(Nc2cnn(-c3nc4ccccc4s3)c(=O)c2Cl)cc1 | 48* | 76* | 8% | -28% | ?
Cc1ccc(OCc2n[nH]c(=S)n2C2CCCCC2)cc1 | -4 | 11 | 12% | 0% | 8.9µM*
COc1ccc(N2C(=O)c3ccc(NC(C)=O)cc3C2=O)cc1 | 8 | -6 | -2% | 4% | -2%
Cc1cc2nc(-c3ccccn3)c(-c3ccccn3)nc2cc1C | 18* | 30 | -1% | -6% | ?
Nc1n[nH]c(N)c1N=Nc1ccc(Cl)cc1 | 47* | 20 | 2% | ? | 2%
COC(=O)c1ccc(Oc2ccc(C(F)(F)F)cn2)cc1 | 28* | 45* | 1% | / | 11%
CC(C)C(=O)Nc1c2c(nn1-c1ccc(F)cc1)CSC2 | 21 | -7 | 10% | 0% | -2%
O=[N+]([O-])c1ccc(/C=N/Nc2ccc3ccccc3c2)o1 | 58* | 126* | -15% | 5% | -14%
N/C(=N\OC(=O)c1ccc2c(c1)OCO2)c1ccc(Cl)cc1 | 62* | 91* | -5% | -141% | -24%
CCc1ccc(S(=O)(=O)NC2CC(C)(C)NC(C)(C)C2)cc1 | -2 | -9 | -3% | -1% | -2%
CN1N=C(C(C)(C)C)CSC1=Nc1ccccc1 | 16 | 36 | 3% | -3% | 5%
CCCC[C@@H]1C[C@H]1C(NC(=O)c1cccnc1)c1ccc(Cl)cc1 (some centres undefined) | / | / | -3% | / | /
CC(=O)C(=O)O | -3 | 16 | -18% | / | /
CCOC(=O)c1sc(N=NC2=C(O)CCCC2=O)c(C(=O)OCC)c1C | 18* | 16 | -17% | / | -3%
COCCN1Cc2cccc(C(=O)Nc3cc(C)cc(C)c3)c2C1=O | 1 | -3 | 5% | -6% | 2%
COCCn1c(=O)[nH]c(=O)c2c1nc(-c1cc(Br)c3c(c1)OCO3)n2Cc1ccccc1 | 10 | -4 | 5% | / | 4%
CC(=O)N1CCC2(CC1)CCN(c1ccccc1)CC2 | / | / | 7% | / | /
CC(=O)NC(NC(=S)Nc1ccc(N=Nc2ccccc2C)cc1C)C(Cl)(Cl)Cl (centres undefined) | 29* | 114* | 0% | -11% | 0%
Cc1noc(C)c1-c1nc(N(C)Cc2ccco2)c2ccccc2n1 | / | / | -5% | / | /
CCc1nnc(NC(=O)C2CCCO2)s1 (centres undefined) | 17* | 27 | -5% | 2% | 2%
Cc1cc2n(n1)C(c1ccc(N(C)C)cc1)Nc1ccccc1-2 (centres undefined) | 47* | 48* | 4% | -31% | 1%
Nc1ccc(C(=O)Oc2ccc([N+](=O)[O-])cc2)c(O)c1 | -6 | 10 | -14% | -4% | 2%
CCOc1ccc(NC(=S)Nc2cccc3ccccc23)cc1 | 72* | 89* | ? | ? | -8%
O=C(Nc1nc(-c2ccc(S(=O)(=O)N3CCCC3)cc2)cs1)C1COc2ccccc2O1 (centres undefined) | 5 | 23 | 1% | 7.9µM* | 8%
Cn1c(-c2ccc(Cl)nc2)nc2ccccc21 | 15* | 58* | -8% | -4% | -7%
SMILES | CHX counter | Shiga toxin inh | Giardia FBPA inh | NS1 function inh | LmPK inhibitor
COc1cc(OC)c(OC)cc1CN1CCN(C(=O)CC(C)C)CC1 | -2 | -6 | ? | 3% | 1%
COc1ccnc(N2CCN(c3ccccc3)CC2)c1C#N | 29* | 40* | 9% | -17% | 1%
C=CCN(c1ccc(C(=O)Nc2ccc(C)cc2)cc1)S(C)(=O)=O | -2 | 16 | 0% | -4% | -2%
O=C(NNC(=O)C1C2C=CC(C2)C1C(=O)O)c1cc(Cl)ccc1O (centres undefined) | 19* | 21 | / | 14% | -6%
O=C(NCc1ccccc1)c1cc2ccc(O)cc2oc1=O | 21* | 42* | 9% | -77% | ?
CCCC(=O)n1nc(-c2ccco2)nc1SCc1ccccc1 | 43* | + | 1% | -29% | -4%
N#C/C(=N\Nc1cccc2ccccc12)c1nnc2n1CCCCC2 | 14* | 3 | -29% | -6% | -4%
COc1ccc2c(N)c(C(=O)NN)[nH]c2c1 | -3 | 20 | -7% | 2% | 2%
COC(=O)c1c(C)[nH]c(C(C)=O)c1C | -5 | -12 | 0% | -4% | 0%
CCCc1c(C)nc(N2CCN(c3ccccc3OC)CC2)[nH]c1=O | -3 | -13 | 1% | 0% | -1%
CSc1cccc(NC(=O)Nc2ccc(Cl)cc2)c1 | 12 | 28 | 1% | -18% | -1%
COCC1CCCCN1C(=O)c1ccc(OC2CCN(CCc3ccccc3)CC2)cc1 (centres undefined) | -4 | -7 | 7% | -8% | 5%
O=C(c1cccs1)N1CCN(c2nc3ccccc3s2)CC1 | 1 | -7 | 7% | -1% | -1%
COc1ccc(C(=O)N2CCCC(c3ccccc3)C2)cc1 (centres undefined) | -2 | -10 | 7% | -72% | 4%
COc1cccc(C(=O)Nc2ccc(NC(=O)c3ccco3)c(Cl)c2)c1 | 30* | 64* | -18% | / | -4%
c1ccc(Nc2nc(-c3ccc4c(c3)OCO4)nc3ccccc23)cc1 | / | / | -24% | / | /
CC(=O)c1ccc(NC(=S)N2c3ccccc3CC2C)cc1 (centres undefined) | 23* | 18 | -14% | / | 10%
O=C(Cc1ccc([N+](=O)[O-])cc1)Nc1ccc2c(c1)CCC2 | 11 | 23 | 8% | 12% | 1%
CC(C)(C)c1ccc(-c2nnc(N)o2)cc1 | 37* | 67* | 3% | -1% | 0%
Brc1ccc(-c2noc(C3CCCCC3)n2)cc1 | 14* | 34* | 3% | 2% | -6%
CN(C)c1ccc(CN(C(=O)c2cc3ccccc3oc2=O)C2CCS(=O)(=O)C2)cc1 (centres undefined) | 47* | 63* | / | -4% | -1%
Oc1ccccc1C1CC(c2cccs2)=NC(c2ccc(Cl)cc2)N1 (centres undefined) | 37* | 50* | -12% | -50% | 3%
O=C(CSc1nnc(-c2ccccc2Br)o1)N1CCOCC1 | 51* | 70* | -1% | 1% | 1%
O=c1c2cc(N3CCOCC3)ccc2[nH]c(=S)n1Cc1ccc(Cl)cc1 | 76* | 40* | -20% | 16% | 12%
COCCn1nnnc1CN1CCN(C(=O)c2ccco2)CC1 | -3 | -4 | -1% | -2% | 5%
SMILES | CHX counter | Shiga toxin inh | Giardia FBPA inh | NS1 function inh | LmPK inhibitor
Cc1nc(NC(=O)c2cccs2)ccc1Br | 54* | 106* | 0% | -8% | ?
O=C(O)c1cc2c(N3CCC(Cc4ccccc4)CC3)ncnc2s1 | -5 | 13 | 21% | / | 5%
COc1ccc(C2C=C(c3ccccc3)Nc3nnnn32)cc1 (centres undefined) | 21* | 53* | -2% | -8% | 7%
CN(C)c1ccc(/C=C/c2ccc3ccccc3n2)cc1 | -5 | -19 | -5% | -7% | ?
COC(=O)Cn1c(C(=O)N(C)C)cc2c1C[C@H]1CN(C(=O)c3ccccc3)[C@@](Cc3ccc(OC)cc3)(C(=O)OC)[C@@H]21 | / | / | 4% | / | /
CC(=O)c1ccc(S(=O)(=O)N(C)CC(=O)N2CCCCCC2)cc1 | -1 | -3 | 2% | 6% | 0%
